# In the library only some 6.7% were active in any assay of this set; here they are far more common.
# BoNT-A LC inh2 – inhibitors of Botulinum neurotoxin A light chain protease | multiplex microsphere protease substrate cleavage, flow cytometry | inhibition, % at 10 µM | actives 0.17% (n = 360,000) | AID 588499; note: plate controls were buffer without enzyme for full effect and enzyme alone for no effect
# Bead autofluor – flagged as autofluorescent in microsphere protease counterscreen; compound autofluorescence counterscreen, microsphere flow cytometry; hits give high values; fluorescence intensity (concentration not given with the values); actives 3.1% (n = 360,000); in the data active = fluorescence intensity above about 16000; inconclusive = no clear call, values can overlap the other calls
# GDH-TPI counter-1 – GDH-TPI coupled enzyme inhibition counter-screen. GDH-TPI coupled enzyme counterscreen, NADH absorbance. inhibition, % at 4.8 µM. actives 1.2% (n = 360,000). AID 588335; in the data active = inhibition above about 30%;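 note: 0% = DMSO wells and 100% = wells lacking the enzyme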
# Anthrax LF prot – inhibitors of Bacillus anthracis lethal factor protease; multiplex microsphere protease cleavage assay, LF; P15917; actives 0.12% (n = 360,000); inhibition, % at 10 µM; AID 588501; note: plate controls were buffer without enzyme for full effect and enzyme alone for no effect
# BoNT-F LC inh – BoNT F light chain protease inhibition. inhibition, % at 10 µM. AID 588497. actives 0.22% (n = 360,000). Multiplex microsphere protease cleavage assay, flow cytometry; in the data active = inhibition above about 35%, passing the limit was not always enough; inconclusive = no clear call, values can overlap the other calls; note: plate controls were buffer without enzyme for full effect and enzyme alone for no effect
# Mtb FBA inh – inhibitors of M. tuberculosis fructose-bisphosphate aldolase | P9WQA3 | purified M. tuberculosis FBA, fluorescence read-out | inhibition, % at 1 µM | actives 2.3% (n = 360,000); in the data active = inhibition above about 27%;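 note: 0% = vehicle and 100% = reference inhibitor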
# Target sequence (P9WQA3 whole entry, looked up): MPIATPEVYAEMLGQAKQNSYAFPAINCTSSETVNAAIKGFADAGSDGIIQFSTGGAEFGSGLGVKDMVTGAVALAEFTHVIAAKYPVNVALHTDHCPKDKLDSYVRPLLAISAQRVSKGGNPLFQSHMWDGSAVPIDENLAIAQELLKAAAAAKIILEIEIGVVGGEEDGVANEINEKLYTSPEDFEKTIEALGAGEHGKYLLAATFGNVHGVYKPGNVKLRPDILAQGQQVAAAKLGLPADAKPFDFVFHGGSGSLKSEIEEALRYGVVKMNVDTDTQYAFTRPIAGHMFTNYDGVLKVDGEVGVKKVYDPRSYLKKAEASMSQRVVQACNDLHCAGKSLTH
# Mtb FBA inh conf – Mtb FBA inhibition, confirmed; shares compounds with Mtb FBA inh; purified M. tuberculosis FBA, fluorescence read-out; inhibition, % at 1 µM; actives 78% (n = 5,600); in the data active = inhibition above about 27%;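 note: 0% = vehicle wells and 100% = reference inhibitor wells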
# GDH-TPI counter-2 – inhibits GDH-TPI coupling enzymes, flagging Mtb FBA hits; shares compounds with Mtb FBA inh; GDH-TPI coupled enzyme counterscreen, fluorescence; inhibition, % at 1 µM; actives 81% (n = 5,600); AID 652141; in the data active = inhibition above about 10%
# * = called active by the depositor; ? = inconclusive; nt = no result shown; + = active, no number; ! = not active in a repeat. Cut-off read from the data, not from the text of the source, unless noted: active = inhibition above about 30%; inconclusive = no clear call, values can overlap the other calls; inactive = below that.
SMILES,BoNT-A LC inh2,Bead autofluor,GDH-TPI counter-1,Anthrax LF prot,BoNT-F LC inh,Mtb FBA inh,Mtb FBA inh conf,GDH-TPI counter-2
COc1ccc(NC(=O)C2CC2)cc1OC1CCCC1,-1.6,3572,4.3,-14.6,4.6,73.5*,68.1*,53.9*
COC(=O)/C(=C/Nc1cccc2ccccc12)[N+](=O)[O-],-0.4,10536,-1.9,-2.7,-10.7,73.9*,98.3*,80.1*
Cn1cc(C(=O)N2CCC3(CC2)OCCO3)c2c3ccccc3n(C)c2c1=O,-0.8,23087*,15.7,-3.6,-0.8,39.8*,79.2*,58.7*
COC(=O)c1ccc(C(=O)OC)c(NC(=S)N2CCCC2)c1,-0.8,4000,2.1,-7.8,11.7,2.6,nt,nt
COc1ccc(C2NN=C(c3ccc(C)cc3)S2)cc1OC (stereo unspecified),1.1,4592,8.0,4.5,0.3,38.4*,+,+
Cc1nn(-c2ccccc2)c2c1C(c1cccs1)C(C#N)=C(N)O2 (stereo unspecified),-0.1,5486,19.1,-6.4,-5.6,7.2,nt,nt
CCN1CCN(C(=O)c2cc3cc(F)ccc3[nH]2)CC1,-1.4,3058,3.3,-0.9,19.4,82.2*,147.9*,96.2*
COc1cc(C(c2c(C)[nH][nH]c2=O)c2c(C)[nH][nH]c2=O)ccc1OC(=O)c1cccc([N+](=O)[O-])c1,0.6,2480,4.1,-3.0,-5.3,6.6,nt,nt
Cc1cccc(C2CC3(CC(C)(C)NC(=S)N3)Oc3cc(O)ccc32)c1 (stereo unspecified),0.8,4771,1.3,-4.2,-4.2,-2.0,nt,nt
Nc1nccnc1C(=O)OCC(=O)NC1CCCc2ccccc21 (stereo unspecified),nt,nt,5.3,nt,nt,94.8*,109.5*,96.8*
CC(=O)N1CCN(c2ccc(NC(=O)c3cc(Cl)ccc3Cl)cc2)CC1,2.0,3085,3.0,14.0,?,-2.2,nt,nt
C#CCOCCOCCOCCNc1nc(N2CCN(C(=O)C([C@@H](C)CC)n3cc(C(N)Cc4ccc(O)cc4)nn3)CC2)nc(N2CCN(C(=O)[C@H](CCC(=O)O)n3cc(C(N)CC(C)C)nn3)CC2)n1 (stereo partly specified),-0.7,3998,11.1,-4.4,-13.6,4.8,nt,nt
CCOc1ccc(CN(C)CC(=O)Nc2cccc(C)c2)cc1OC,-0.5,4431,6.7,-6.9,-9.0,-2.0,nt,nt
Nc1ccccc1C(=O)NCc1ccc(F)cc1,-0.1,3899,10.4,-1.0,-0.5,77.2*,nt,+
Cc1ccc(CSCCC(=O)NCCc2ccc(Cl)cc2)cc1,-0.2,2662,1.8,1.3,-1.7,1.3,nt,nt
COc1cccc(NC(=O)C(=O)NCCCN2CCCC2=O)c1,nt,nt,-4.2,nt,nt,2.6,nt,nt
CCCc1cc(NCc2ccccn2)n2c(nc3ccccc32)c1C#N,0.1,4210,4.4,-0.2,-1.2,49.9*,86.1*,68.0*
COC(=O)C1CCN(C(=O)c2cc(-c3ccco3)nc3ccccc23)CC1,1.1,2884,21.8,-4.4,5.4,108.8*,53.6*,42.9*
N#Cc1nc(-c2ccc(F)cc2)oc1N1CCN(C(=O)c2ccco2)CC1,-0.1,5866,16.6,1.0,-4.3,9.0,nt,nt
Cc1cccc(NC(=O)c2ccco2)c1C,-0.1,3411,15.4,-10.4,9.2,1.4,nt,nt
COc1cccc(C(=O)Nc2c(F)cccc2F)c1,0.0,4107,0.3,-5.5,6.6,-2.2,nt,nt
COc1ccc(S(=O)(=O)Nc2ccccc2C(=O)Nc2nc(-c3ccc(F)cc3)cs2)cc1OC,0.3,2571,10.8,-1.0,-0.9,32.8*,92.4*,67.9*
CN(C)CCCNC(=S)NCCNc1nc2cc3c(cc2cc1C#N)OCO3,1.3,3343,7.3,-3.7,0.3,69.6*,65.4*,46.7*
O=C(Nc1ccc2oc(-c3ccccc3F)nc2c1)c1ncn[nH]1,0.5,3127,12.9,-0.6,4.4,37.2*,158.5*,143.4*
CCOc1ccc(CN(C)C(C)C(=O)NCCc2ccc(F)cc2)cc1 (stereo unspecified),-0.4,4842,-0.8,-9.8,-3.7,1.8,nt,nt
COc1ccc(Cn2c(=N)c(C(=O)NC3CCCCC3)cc3c(=O)n4ccccc4nc32)cc1,8.3,5088,6.1,9.9,7.0,0.9,nt,nt
